hERG WT inh – inhibitors of human wildtype KCNH2 potassium channel; Q12809; U2OS, BacMam KCNH2, thallium flux FluxOr; hits give low values; activity change, % at 1.84 µM; 0.37% of 340,000 active; AID 720551;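 active means maximum activity change below -70%; inconclusive means maximum activity change between -70% and -50%; inactive means maximum activity change above -50%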; further: on the % scale 0 is the no-effect control and ±100 the full control effect
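U2OS cells were transduced with wild-type KCNH2 virus (2.03 x 10^8 / mL) for 4 h at room temperature, then cultured overnight at 37 C. Thallium flux was read with FluxOr dye. Rate constants were normalized to DMSO controls.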
TSG101-PTAP inh – blocks PTAP/TSG101 interaction to inhibit HIV-1 budding | Potency, µM (doses to about 115 µM), for inactives: at the top dose activity change, negative = inhibition, usual class: inhibitors | AID 493005 | Fluorescence polarization, FITC-PTAP peptide / Tsg101 binding | 340,000 tested, under 10 active; active means well fitted inhibition curve with a large enough effect in the main read-out, with a control signal flat, not every such curve was filed as active; inconclusive means small, poorly fitted or top-dose-only effect, or effect the other way, or a change in a side signal; inactive means no such curve, though single readings can be large or run the other way; further: potency means the concentration at half of the fitted maximal effect; % of control where 0% means no effect
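FP read-out: FITC-PTAP peptide, 50 nM final, binding Tsg101 binding domain, 10 uM final; 20 min, r.t.; 10 mM HEPES pH 7.5, 0.15 M NaCl, 0.01% Tween 20, 3 mM EDTA, 0.1 mM TCEP.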
KCNH2 3.1 block – blocks the human KCNH2 3.1 channel isoform. activity change, % (tested at about 1.8 µM). AID 720553. 0.95% of 340,000 active. U2OS KCNH2 3.1, thallium flux FluxOr; hits give low values;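 active means maximum activity change below -70%; inconclusive means maximum activity change from -70% to -50%; inactive means maximum activity change above -50%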;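 further: thallium influx rate constant from kinetic fluorescence after stimulation buffer; on the % scale 0 is the no-effect control and ±100 the full control effect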
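Measured as rate of thallium-driven FluxOr signal in transduced U2OS cells carrying the 3.1 channel, read kinetically for 2 min upon stimulation; values are rate constants scaled to DMSO control wells.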
Tb PFK inh – blocks T. brucei phosphofructokinase | O15648 | T. brucei PFK, ADP-Glo luminescence | Potency, µM (doses to about 57.5 µM), without a hit: at the top dose activity, negative = inhibition, most hits filed as inhibitors | 0.17% of 330,000 active | AID 485367; active means well fitted inhibition curve with a large enough effect; inconclusive means small, poorly fitted or top-dose-only effect, or effect the other way;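 further: potency means the concentration at half of the fitted maximal effect; 0% = uninhibited 1x PFK enzyme wells and -100% = no-enzyme wells; nearly all actives have a fitted effect of over 60% in size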
Target sequence (O15648 whole entry, looked up): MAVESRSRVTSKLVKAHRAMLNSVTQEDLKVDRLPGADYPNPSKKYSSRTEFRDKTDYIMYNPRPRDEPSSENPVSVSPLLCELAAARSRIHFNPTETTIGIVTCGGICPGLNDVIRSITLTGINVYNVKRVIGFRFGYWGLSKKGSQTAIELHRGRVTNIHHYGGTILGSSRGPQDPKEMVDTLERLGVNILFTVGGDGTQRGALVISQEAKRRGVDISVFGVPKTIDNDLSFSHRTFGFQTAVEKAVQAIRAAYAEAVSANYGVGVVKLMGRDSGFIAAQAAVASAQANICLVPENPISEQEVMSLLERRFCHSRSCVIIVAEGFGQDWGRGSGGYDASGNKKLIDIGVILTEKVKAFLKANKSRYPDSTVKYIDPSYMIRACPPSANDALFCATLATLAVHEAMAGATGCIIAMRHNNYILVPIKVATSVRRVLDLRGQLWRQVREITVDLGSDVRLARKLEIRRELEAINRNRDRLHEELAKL
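Compounds were pin-transferred as a titration series up to 57 uM into substrate buffer (0.5 mM F6P, 0.1 mM ATP, pH 8.0), then 1.25 nM PFK was added and reactions ran 45 min before ADP-Glo detection.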
Active calls of the source: *; ? = inconclusive; · = no result given. Shown are actives, neighbours in structure and some others; about 1.2% of the full set was active somewhere.

SMILES | hERG WT inh | TSG101-PTAP inh | KCNH2 3.1 block | Tb PFK inh
CC(C)[C@H](NS(=O)(=O)c1ccc(Cl)cc1)C(=O)OCC(=O)c1c(N)n(C)c(=O)n(C)c1=O | 1.4 | -1.7% | 24.1 | 3.4%
O=C(CCCCn1c(=S)[nH]c2ccsc2c1=O)NCc1ccco1 | -13.8 | -5.5% | -71.5* | -4.4%
CCN(CC)c1ccc(/C=N/NC(=O)c2nnn(-c3nonc3N)c2CN(C)C2CCCCC2)cc1 | -17.2 | · | -88.0* | ·
COc1cc(C2c3cc4c(cc3CC3COC(=O)N32)OCO4)cc(OC)c1OC (stereo not drawn) | -11.3 | -1.1% | 3.8 | ·
OC(CNC1CCCC1)COc1ccc(-c2ccccc2)cc1 (stereo not drawn) | -5.6 | -0.1% | -71.3* | -4.0%
COc1ccc2oc(C(=O)OC(C)C(=O)NC3(C#N)CCCCC3)c(C)c2c1 (stereo not drawn) | 2.8 | -1.6% | 13.1 | 1.9%
O=C(CC1CCCC1)N1CCCC(Nc2ccc(F)cc2)C1 (stereo not drawn) | -9.6 | -1.1% | -95.6* | 0.8%
COC1=C/C(=C/c2c(N)n3nc(CC(=O)N4CCCC4)sc3nc2=O)C=CC1=O | -1.7 | 12.7% | 15.8 | 1.6%
O=C(COC(=O)c1ccccc1)NCC1COc2ccccc2O1 (stereo not drawn) | -245.5* | · | 3.6 | ·
COc1ccccc1C1Nc2ccccc2NC2=C1C(=O)CC(C)(C)C2 (stereo not drawn) | -129.1* | -1.0% | -193.9* | 0.2%
CC(C)(C)CC(=O)Nc1nnc(SCC(=O)Nc2ccccc2F)s1 | -4.2 | -0.3% | 10.6 | 0.8%
COc1ccc(/C=C2\SC(=O)N=C2N)cc1 | -214.0* | -6.0% | -16.1 | 3.1%
COc1cccc(CN(C)C(=O)c2ccc(N3CCCC3)c([N+](=O)[O-])c2)c1 | 6.7 | -1.8% | -3.8 | 4.8%
C[C@H](CO)N1C[C@H](C)[C@@H](CN(C)Cc2ccc(Oc3ccccc3)cc2)Oc2cc(Br)ccc2S1(=O)=O | -3.6 | · | 3.4 | ·
COc1ccc(CN2CCN(Cc3ccc(C)cc3)CC2)c(OC)c1 | 8.2 | -2.0% | -4.7 | 3.6%
N#Cc1ccc(COC(=O)CC(NC(N)=O)c2ccc(Cl)cc2)cc1 (stereo not drawn) | -2.3 | 1.4% | -11.5 | 1.5%
O=C(N/N=C/c1ccccn1)c1ccc(NC(=O)c2cccc([N+](=O)[O-])c2)cc1 | -6.4 | -4.2% | -70.6* | -5.8%
COc1ccc(/C=C/C(=O)Nc2ccc(OC)cc2[N+](=O)[O-])cc1 | -5.1 | -1.3% | -85.2* | -4.3%
COC(=O)c1sccc1NC(=O)c1ccc(OC)cc1OC | -246.1* | -4.3% | -176.1* | 0.3%
CC(=O)Nc1ccc(S(=O)(=O)N2CCC(c3nnc(-c4ccc(C)cc4)o3)CC2)cc1 | 8.7 | -6.2% | -137.4* | 0.0%
COc1ccc(OCC(=O)Nc2c(C(=O)N(CCN(C)C)Cc3ccco3)oc3ccccc23)cc1 | ? | -1.9% | -111.3* | -7.8%
COc1ccc(NC2CCCN(C(=O)COc3ccc(C)cc3)C2)cc1 (stereo not drawn) | 3.0 | · | -1.8 | -0.7%
Cc1csc(NC(C)c2nc3cc(Cl)c(Cl)cc3n2CCCO)n1 (stereo not drawn) | -8.8 | 2.4% | -80.1* | ·
Cc1cccc(NC(=O)CCNS(=O)(=O)c2cc(Br)cnc2N)c1C | 7.4 | 0.9% | 4.7 | -0.4%
Cc1sc2ncnc(NCC3(N4CCOCC4)CCCCC3)c2c1C | -18.6 | -3.1% | -72.3* | 1.1%
SMILES | hERG WT inh | TSG101-PTAP inh | KCNH2 3.1 block | Tb PFK inh
CC(=O)Nc1ccc(SC[C@H](Cc2ccccc2)N2CC[C@@H](C(C)(C)C)CCC2=O)cc1 | -12.8 | -9.1% | -96.8* | -11.4%
COc1ccc(-c2[nH]ncc2CNCc2cc(C)n(C)n2)c(F)c1 | -0.5 | -1.7% | 0.9 | -1.2%
CCO[C@H]1OC(C(N)=O)=C[C@@H](C2CC2)[C@@H]1CCCO | 0.8 | -1.8% | -0.6 | ·
COc1ccc(N(CC(=O)NC2CCCC2)C(=O)c2ccc(C)s2)cc1OC | -31.5 | -0.6% | 11.9 | 4.0%
O=C(COC(=O)c1cc(S(=O)(=O)N2CCCC2)ccc1O)Nc1ccc(S(=O)(=O)N2CCOCC2)cc1 | 10.0 | -3.5% | 9.7 | -3.8%
O=C(CCCC(=O)N(c1ccc2c(c1)OCCO2)C(C(=O)NC1CCCCC1)c1ccc(F)cc1)Nc1ccccn1 (stereo not drawn) | -4.4 | -7.6% | -76.0* | -2.1%
C=C(C)CN=CC1(C)CCC(C)=CO1 (stereo not drawn) | -6.2 | -0.4% | -6.1 | ·
Cc1ccc(C)n1Cc1ccc(C(=O)O)cc1 | -11.8 | -9.2% | -4.1 | 6.75µM*
Cc1ccc(OCC(O)Cn2c(=N)n(Cc3ccccc3)c3ccccc32)cc1 (stereo not drawn) | -93.7* | 0.0% | -74.7* | 0.2%
NNC(=O)Cc1cccc2ccc(Cl)cc12 | -11.7 | · | -27.4 | ·
CN(CC(=O)NC(c1ccccc1)c1ccccc1)Cc1nc2ccccc2c(=O)[nH]1 | -81.1* | -7.7% | ? | 2.4%
COc1ccccc1NC(=O)C1CCN(S(C)(=O)=O)CC1 | 0.6 | -14.2% | 4.4 | -8.5%
Cc1ccc(C)c(S(=O)(=O)N2CCNCC2)c1 | 2.5 | -0.8% | 0.3 | 1.8%
COc1ccc(Nc2nc(N)nc(CN3CCOCC3)n2)cc1 | 6.5 | -5.1% | -14.2 | -2.7%
Cc1nc(-c2cccs2)sc1C(=O)O | -95.8* | 0.0% | 9.2 | 11.4%
O=C(C[n+]1ccc2ccccc2c1)Nc1cc(C(F)(F)F)ccc1Cl | -47.1 | 0.3% | -82.0* | -0.3%
Cc1ccc(C2=N/C(=C\N3CCCCC3)C(=O)O2)cc1 | -17.1 | -0.6% | 1.4 | -2.4%
CN(CC(=O)Nc1ccc(SC(F)F)cc1)C1CCCCC1 | -37.3 | -0.6% | -94.1* | 2.2%
O=C(NCCO)Nc1ccc2nc(-c3ccco3)c(-c3ccco3)nc2c1 | · | · | · | 1.9µM*
Cc1cc(S(=O)(=O)c2ccc(Cl)cc2)nc(S(=O)(=O)c2ccc(Cl)cc2)c1C#N | 1.8 | · | -73.5* | ·
COc1ccccc1C(=O)Nc1c(C(=O)N(CCN(C)C)Cc2ccco2)oc2ccccc12 | -36.8 | -4.3% | -14.8 | -0.3%
O=C(O)C(CCc1ccccc1)(Cc1ccccc1)C(=O)O | -2.7 | -1.8% | 17.8 | ·
Cc1ccc(S(=O)(=O)Nc2ccc3c(c2)nc(CCN2CCOCC2)n3C)cc1 | -2.9 | -5.8% | 6.2 | 0.7%
COc1ccccc1-c1cn[nH]c1-c1ccc(O)cc1O | -7.3 | 0.5% | -116.2* | 2.2%
COc1cccc(-c2nnc(NC(C)=O)o2)c1 | 0.9 | -5.5% | 14.9 | 0.6%
